Data reported in PubChem BioAssay AID485364 (National Center for Advancing Translational Sciences (NCATS), 2010).
The whole screen tested about 360,000 compounds, of which about 11,000 (3.1%) were called active. About 4% were inconclusive and are not listed. The call rests on the fitted dose curve; in most records, active means well fitted inhibition curve with a large enough effect; inconclusive means small, poorly fitted or top-dose-only effect; inactive means no such curve, though single readings can be large or run the other way. The entries come from a sample that favours actives as a whole.

These compounds were tested against Schistosoma mansoni thioredoxin glutathione reductase (TGR) (UniProt Q962Y6) (assay: qHTS Assay for the Inhibitors of Schistosoma Mansoni Peroxiredoxins). Conditions: purified TGR, DTNB reduction, TNB absorbance 405 nm; series mostly up to 114 µM; activity change, negative = inhibition: at the top concentration.
In short: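 First, TGR (20 nM dispensed) and NADPH were mixed with compound. Second, a 15 min room-temperature incubation followed. Third, further NADPH and then DTNB were added to start the reaction. Finally, TNB absorbance was monitored kinetically.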
Further: nearly all actives have a fitted effect of over 60% in size.
On the % scale 0 is the no-effect control and ±100 the full control effect; potency means the concentration at half of the fitted maximal effect.

Row | SMILES | activity change, negative = inhibition | Potency
1 | Cc1cc(NC(=O)CSc2nnnn2-c2ccc(F)cc2)no1 | 7.99% (inactive) | 
2 | N#CC1=C(N)Oc2c(ccc3cccnc23)C1c1ccncc1 (stereo unspecified) | -14.3% (inactive) | 
3 | COc1ccc(-c2onc(C)c2C)cc1S(=O)(=O)NCc1cccs1 | 10.8% (inactive) | 
4 | COc1ccc(CCNC(=O)c2cnc3sc(N4CCCCCC4)nn3c2=O)cc1OC | 0.303% (inactive) | 
5 | COc1ccc(C(C)=O)cc1COC(=O)Cn1cnc2ccccc2c1=O |  | 39.8 µM (active)
6 | CCCNC(=O)c1ccc(Cn2c(SCC(N)=O)nc3ccccc3c2=O)cc1 | 5.19% (inactive) | 
7 | O=C(NC1CCN(Cc2ccccc2)CC1)c1ccc(Cn2c(=O)c3ccccc3n(Cc3cccc(F)c3)c2=O)cc1 | -1.16% (inactive) | 
8 | Cc1c(-c2nsc(NC(=O)c3cccc(Cl)c3)n2)nnn1-c1ccccc1C(F)(F)F | 9.29% (inactive) | 
9 | COC(=O)C1=C(C)N(c2ccc(Br)cc2)C(=O)/C1=C\c1ccco1 |  | 35.5 µM (active)
10 | Cc1cccc(NC(=O)Cn2nc(-c3ccc(Cl)cc3)c3ccccc3c2=O)c1 | 9.04% (inactive) | 
11 | CCOC(=O)c1cccc(NC(=O)Cn2cnc3nc4c(cc3c2=O)CCCC4)c1 | 8.05% (inactive) | 
12 | CCCN1CCN(CCCNC(=O)c2ccc3nc(Cc4ccccc4)oc3c2)CC1 | 6.81% (inactive) | 
13 | Cc1cccc(C)c1NC(=O)CCCSc1nnc(-c2ccco2)n1-c1ccccc1 |  | 89.1 µM (active)
14 | CCN(CC(=O)NCc1ccco1)S(=O)(=O)c1ccc(F)cc1 | -8.46% (inactive) | 
15 | CCC(c1nnnn1Cc1ccco1)N(CCc1ccccc1)Cc1cc2cccc(C)c2[nH]c1=O (stereo unspecified) |  | 22.4 µM (active)
16 | Cc1oc(-c2ccccc2F)nc1CS(=O)CC(=O)NCCN1CCCCC1C (stereo unspecified) | 3.86% (inactive) | 
17 | CC(CCCc1ccccc1)NC(=O)c1nn(-c2ccc(Cl)cc2)nc1CO (stereo unspecified) | -0.0745% (inactive) | 
18 | C=CCn1c(SCC(=O)NCC2CCCO2)nc2sc(C)c(C)c2c1=O (stereo unspecified) | 4.37% (inactive) | 
19 | Cc1nc(-c2ccc(Cl)cc2)sc1C(=O)CBr |  | 39.8 µM (active)
20 | Cc1ccc(C(=O)NC(=S)NCc2cccnc2)cc1 | -28.6% (inactive) | 
21 | Cc1cc2c(cc3c(SCc4nc(-c5ccccc5)oc4C)nnc(C)n32)o1 | 1.33% (inactive) | 
22 | COc1ccc(C2c3c(oc4ccccc4c3=O)C(=O)N2Cc2ccc3c(c2)OCO3)cc1 (stereo unspecified) | 4.84% (inactive) | 
23 | Cc1ccc(C(=O)OC2=CC(=O)CC(C)(C)C2)cc1 |  | 44.7 µM (active)
24 | CCOc1ccccc1-n1c(SCC(=O)NCc2ccco2)nnc1-c1ccncc1 |  | 44.7 µM (active)
25 | CCN(CC(=O)Nc1cccc(S(=O)(=O)N2CCCCC2)c1)Cc1ccccc1 | 8.89% (inactive) | 
26 | Cc1cc(N)n(-c2ccc(S(=O)(=O)N3CCCC3)cc2[N+](=O)[O-])n1 |  | 50.1 µM (active)

Row | SMILES | activity change, negative = inhibition | Potency
27 | CCOC(=O)c1cccc(NS(=O)(=O)c2cc(-c3cnc(C)o3)ccc2OC)c1 | -1.22% (inactive) | 
28 | COc1ccc(CCNC(=O)C(=O)NCC2CCCN2S(=O)(=O)c2cccs2)cc1OC (stereo unspecified) | -10.8% (inactive) | 
29 | CCOC(=O)C1(Cc2ccccc2C)CCCN(C(=O)CCc2c(C)noc2C)C1 (stereo unspecified) | -9.49% (inactive) | 
30 | O=C(Nc1nc2ccc(F)cc2s1)c1nc(SCc2ccccc2F)ncc1Cl | -1.23% (inactive) | 
31 | O=S(=O)(NCCCN1CCOCC1)c1ccc(F)c(Cl)c1 | -19.4% (inactive) | 
32 | COc1ccc(-c2nc(CS(=O)CC(=O)NCc3cccnc3)c(C)o2)cc1OC (stereo unspecified) | -36% (inactive) | 
33 | Cc1ccc(-c2nn(CCC(=O)Nc3ccc(OC(F)(F)F)cc3)c(=O)c3ccccc23)cc1 | 3.82% (inactive) | 
34 | COC(=O)c1cc2occc2n1Cc1nc(-c2ccc(C)cc2)oc1C | -25.2% (inactive) | 
35 | COc1cn(CC(=O)Nc2cccc(C)c2C)c(CN2CCCCC2)cc1=O | 18.7% (inactive) | 
36 | C/C(=N/OC(=O)c1c(-c2c(F)cccc2Cl)noc1C)c1cnccn1 | -3.61% (inactive) | 
37 | CC(/C=N/NC(=O)c1cc(-c2ccc3ccccc3c2)n[nH]1)=C\c1ccco1 | -18.4% (inactive) | 
38 | COc1ccccc1CNC(=O)c1ccccc1NC(=O)c1nsc2ccccc12 | 0.625% (inactive) | 
39 | Cc1ccc(CCNC(=O)c2ccc(CS(=O)(=O)Cc3cccc(C)c3)o2)cc1 | -27.7% (inactive) | 
40 | O=C(NCc1ccco1)c1cccn2c(=O)c3c4c(sc3nc12)CCCC4 |  | 12.6 µM (active)
41 | COc1cc(Cl)ccc1Nc1ncc(C(=O)N2CCN(c3ccccc3OC)CC2)c2ccccc12 | 8.24% (inactive) | 
42 | CCN(CC)P(=O)(/C(Cl)=C\Nc1c(C)n(C)n(-c2ccccc2)c1=O)N(CC)CC |  | 89.1 µM (active)
43 | COc1ccc(C2CC(c3cccs3)=NN2C(=O)CSc2nncs2)cc1OC (stereo unspecified) | -11.3% (inactive) | 
44 | CC(=O)Nc1ccc(N2C(=O)CC(Sc3nccc(C)n3)C2=O)cc1 (stereo unspecified) | -33.9% (inactive) | 
45 | COC(=O)c1ccc(CSc2ccc3nnc(-c4ccccc4)n3n2)o1 |  | 56.2 µM (active)
46 | CCOc1ccc(N(CC)S(=O)(=O)N2CCCC(C(=O)Nc3ccc(C(C)=O)cc3)C2)cc1 (stereo unspecified) | 8.08% (inactive) | 
47 | O=Cc1c(N2CCN(c3cccc(Cl)c3)CC2)nc2ccccn2c1=O | 3.7% (inactive) | 
48 | CCOc1ccc(C2C(=O)N(C3CCCCC3)CC(=O)N2CCC2=CCCCC2)cc1OC (stereo unspecified) | 18.3% (inactive) | 
49 | Cc1nc2ccn(Cc3cccs3)c(=O)c2cc1C(=O)NCc1ccc(Cl)cc1 | -4.6% (inactive) | 
50 | COc1ccccc1CNS(=O)(=O)c1ccc(C)cc1 | 0.213% (inactive) | 
51 | Cc1cccc2c(=O)cc(CSc3ccccc3NC(=O)C(C)C)[nH]c12 | 4.74% (inactive) | 
